MARV entry inh = blocks Marburg virus binding to or entry into cells | 1.8% of 300,000 active | AID 540276 | Potency, µM (series often up to 37.8 µM), for inactives: at the highest dose activity change, negative = inhibition, hits mostly inhibitors | Marburg virus pseudotyped entry inhibition, cell reporter; calls by dose curve; tested in HEK293 cells; also: potency is read from the fitted curve at half-maximal effect
LASV entry inh = blocks Lassa virus binding to or entry into cells. AID 540256. Potency, µM (top dose mostly 37.9 µM), for the others: at the highest dose activity change, negative = inhibition, usual class: inhibitors. Lassa virus pseudotype entry inhibition, cell reporter. 1.2% of 300,000 active; calls by dose curve; tested in HEK293 cells; also: potency is read from the fitted curve at half-maximal effect; nearly all actives have a fitted effect of over 50% in size
FMDV inh = foot and mouth disease virus antiviral activity; Potency, µM (doses to about 57.9 µM), inactives show at the top dose activity change, negative = inhibition, usual class: inhibitors; AID 1159524; FMDV antiviral cell-based qHTS; 1.2% of 410,000 active; calls by dose curve; tested in HEK293T cells; also: read-out not given here; potency is read from the fitted curve at half-maximal effect; nearly all actives have a fitted effect of over 45% in size
HCMV antiviral = blocks human cytomegalovirus replication. HFF cells, HCMV-luciferase reporter, 72 h; hits give low values. activity change, negative = inhibition, % at 57.5 µM. 4.5% of 410,000 active. AID 1259415; in the data active = activity change below about -60%; inconclusive = no clear call, values can overlap the other calls; inactive = above about -39%
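Inhibition of viral replication was scored as loss of reporter luminescence in HFFs infected with HCMV-luciferase (MOI 1 PFU/cell) for 72 h; compounds tested at 2 doses, normalized to buffer and Salinomycin controls.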
* = called active by the depositor; ? = inconclusive; . = no result given; ! = a repeat was not active; [ ] = remark or other dose. The list is not random: actives were taken first. Their share in the collection is about 6.2%. % is scaled to controls: 0 for no effect and ±100 for the full control effect.

SMILES	MARV entry inh	LASV entry inh	FMDV inh	HCMV antiviral
CCn1c(=O)c2cc(C(=O)N3CCN(c4cccc(Cl)c4)CC3)sc2c2ccccc21	?	15%[46.1 µM]	?	1
CCc1ccc(NC(=O)c2ccc(F)c(S(=O)(=O)NCc3ccc(Cl)c(Cl)c3)c2)cc1	.	?	-28%	54
CC(C)C1CC(CCNCc2ccc(N(C)C)cc2)(c2ccccc2)CCO1 (stereo unspecified)	?	?	-23%	?
CCCn1c(C)cc(C(=O)COc2ccc(C)nc2[N+](=O)[O-])c1C	?	15%	0%	-89*
CCCCC(=NCCc1c(C)[nH]c2ccccc12)C1=C(O)CC(c2ccccc2)CC1=O (stereo unspecified)	?	8.9µM*	-18%	12
N#Cc1cccc(NC(=O)N2CCCC3(CCN(C(=O)c4csnn4)CC3)C2)c1	.	.	-12%	.
Cc1ccc(-n2c(=O)c3c4c(sc3n3c(C)nnc23)CO[C@H](C(C)C)C4)cc1	13%	.	.	.
COC(=O)C1=C(C(=O)OC)[C@@H]2Nc3ccccc3[C@@]23C[C@@H](C(=O)OC)N(C(=O)Nc2ccc(C(F)(F)F)cc2)C3=N1	-15%[14.2 µM]	.	.	.
CCC1(C)NC(=O)N(/N=C/c2ccc(C)s2)C1=O (stereo unspecified)	.	.	55%	-98*
CCOC(=O)c1c(NC(=O)CSc2nc3cc(Cl)ccc3s2)sc(C(C)=O)c1C	25%	10%	.	-61*
O=C(Nc1ccc(S(=O)(=O)Nc2cnc3ccccc3n2)cc1)c1ccc(F)cc1	-13%[46.1 µM]	-10%	12%	-10
CC1(C)C[C@@H](O)[C@]2(C)CC[C@]3(C)C(=CCC4[C@@]5(C)CC[C@H](O)[C@](C)(CO)C5CC[C@]43C)[C@@H]2C1 (stereo partly specified)	.	.	-24%	4
CC1=CC[C@@H](COc2ccccc2)O[C@@]2(C1)C(=O)N(Cc1ccc(Br)cc1)c1cccc(Br)c12	46%[14.2 µM]	.	.	.
CCCOc1ccccc1N/C(=N/c1nc(C)cc(C)n1)NC(=O)Nc1ccc(Cl)cc1	0.71µM*	?	-27%	-38
Cc1ccccc1CN(c1ccc(C(=O)NCCC2=CCCCC2)cc1)S(C)(=O)=O	?	16µM*	-25%	-3
C[C@H]1CN(CCc2ccccc2)C(=O)[C@@H]1CC(=O)Nc1ccccc1	.	.	2%	-75*
Cc1ccc(-n2c([O-])nc(-[n+]3ccccc3)c2C=O)cc1	0%	19%	.	-72*
COc1ccccc1NCCC(=O)OCC(=O)NC1CCCCC1	?	17%	-12%	-35
CCOc1ccc(CN(C)C(=O)[C@H](Cc2ccccc2)NC(=O)OCc2ccccc2)cc1OC	4.5µM*	8.9µM*	20µM*	-13
COc1ccc(C(C(=O)NC(C)(C)C)N(Cc2ccccc2)C(=O)CCC(=O)Nc2cc(C)on2)cc1 (stereo unspecified)	.	.	11%	-64*
COC(=O)CCn1nnc(-c2ccc(C(C)C)cc2)n1	?	?	?	-62*
CC1=CC[C@@H](COc2ccccc2)O[C@@]2(C1)C(=O)Nc1cccc(Br)c12	4%[14.2 µM]	?	.	.
COC(=O)C1=C(C)NC(C)=C(C(=O)OCCCN2CCC(c3ccccc3)(c3ccccc3)CC2)C1c1cccc([N+](=O)[O-])c1 (stereo unspecified)	.	.	21%[39.8 µM]	.
O=C(C[n+]1cc(-c2ccc(Cl)cc2)n2c1CCCCC2)c1ccccc1	-7%	-18%	1%	-6
CCOc1ccc(CN2CCc3nc(N4CCN(c5ccccn5)CC4)ncc3C2)cc1OC	.	?	13µM*	?
SMILES	MARV entry inh	LASV entry inh	FMDV inh	HCMV antiviral
CCCN(CCC)CCc1ccc(O)c(O)c1	1µM*!	24%	-9%	.
CCCCN(CCCNC(=O)c1cc(Nc2ccc(OC)cc2)nc2ccccc12)Cc1ccccc1	8%[46.1 µM]	26%[46.1 µM]	-3%	-71*
CC(=O)N1c2ccc(S(=O)(=O)NCC3CCC(C(=O)Nc4cc(C)cc(C)c4)CC3)cc2CC1C (stereo unspecified)	.	?	?	-22
Nc1n[nH]c(-c2ccccc2[N+](=O)[O-])n1	?	18%	-3%	-96*
CCCc1nn2c(=O)cc(COC(=O)c3cccs3)nc2s1	.	13%[46.1 µM]	0%	17
O=C(Cn1cc(SCc2ccc(F)cc2)c2ccccc21)N1CCCCCC1	.	?	1%	-17
COc1cccc(CNC(=S)NC2CCCC2)c1	-4%	8%	15%	-61*
COCC(=O)Nc1cc(C(=O)N2CCN(C3CCCC3)C(=O)C2)c2c(c1)nc(-c1ccncc1)n2C	.	.	-7%	.
O=C(Cc1ccc(NC(=O)N2CCSc3ncccc32)cc1)NCc1ccccc1Cl	.	4%[46.1 µM]	?	9
CC(=O)N1CCN(c2ccc(NC(=O)C(C)Oc3ccc(Cl)cc3Cl)cc2)CC1 (stereo unspecified)	?	-15%	0%	0
CC(=O)Nc1ccc(S(=O)(=O)Nc2nc3ccccc3nc2Nc2ccc3ccccc3c2)cc1	15%	?	-3%	26
O=C(COc1ccccc1)Nc1ccc(-c2nnc(-c3ccco3)o2)cc1	5%	1%	7%	135
COC(=O)C1CCCCN1Cc1ccc2c(c1)CN(C1CCSCC1)CCO2 (stereo unspecified)	.	.	-5%	.
CC(=O)OC1CC2C(C)(C)C(=O)C=C[C@]2(C)C2CC[C@]3(C)C(=CC(=O)OC3c3ccoc3)[C@]12C (stereo partly specified)	.	.	25µM*	.
CCOc1cccc(C(=O)Nc2ccc(-c3nc4cc(C)cc(C)c4o3)cc2)c1	29%[46.1 µM]	0%[46.1 µM]	?	4
Cc1ccc(NC(=O)Nc2nnc(N(C)C3CCCCC3)s2)c(Cl)c1	1%[46.1 µM]	-5%[46.1 µM]	4%	-8
COc1ccc(C2CC(=O)Oc3c(C(CCN4CCCCC4)c4ccc(N(C)C)cc4)c(OC)cc(OC)c32)cc1 (stereo unspecified)	.	.	-20%	-60*
CCn1c(SCC(=O)Nc2nccs2)nnc1-c1ccc(S(=O)(=O)N2CCCCC2)cc1	-24%	-2%	25µM*	-38
CCCN(CC(=O)Nc1cc(Cl)cc(Cl)c1)CC(=O)Nc1ccc(F)c(F)c1F	?	?	-23%	-87*
COc1cc(OC)cc(C(=O)N[C@H](C(=O)N2CCc3ccccc32)C(C)C)c1	?	-18%	-10%	-19
O=C(Nc1ccc(Oc2ccc3nc(NC(=O)c4ccco4)[nH]c3c2)cc1)Nc1cc(C(F)(F)F)ccc1F	.	7.9µM*	.	.
CC1OC(OC2C(O)CC(OC3C(O)CC(OC4CCC5(C)C(CCC6C5CCC5(C)C(C7=CC(=O)OC7)C(O)CC65O)C4)OC3C)OC2C)CC(O)C1O (stereo unspecified)	?	0.32µM*	?	-97*
Cc1ccc(CSC(Nc2ccc(F)cc2)=C(C#N)C#N)cc1	?	13µM*	0%	-100*
COC(=O)C(CCSC)Nc1ncnc2onc(-c3ccc(F)cc3)c12 (stereo unspecified)	0%[46.1 µM]	-16%[46.1 µM]	-19%	-8
O=S(=O)(NC1CCCC1)c1ccc(S(=O)(=O)N2CCCN(Cc3ccccc3)C2)cc1	5.8µM*	?	0%	-23
SMILES	MARV entry inh	LASV entry inh	FMDV inh	HCMV antiviral
O=c1cc(O)c2ccc(O)cc2o1	.	.	-9%	13
O=C(COc1ccccc1Cl)Nc1ccc(N2CCCC2)cc1	.	.	-13%	3
COc1cc(-c2nc(S(=O)(=O)c3ccc(Br)cc3)c(N3CCOCC3)o2)cc(OC)c1OC	.	?	-1%	52
O=C(Nc1ccc2oc(-c3ccc4ccccc4c3)nc2c1)c1cc(Br)ccc1Cl	.	-1%[46.1 µM]	46%	52
COc1ccccc1CNc1nc(NCc2cccc(OC)c2OC)c2sccc2n1	.	.	40µM*	-83*
CCOC(=O)[C@]12Cc3ccsc3[C@H]1N(Cc1ccccc1)C(=O)c1ccccc12	.	.	?	2
O=C(NC1CCCCC1)c1ccc2c(c1)OCO2	?	4%[46.1 µM]	48%	96
O=C(/C=C/c1ccccc1Cl)c1cccnc1	?	?	14µM*	-15

Compound activity: PubChem, National Center for Advancing Translational Sciences (NCATS)
